Results as given in PubChem BioAssay.
Active and inactive are the calls of the source.

Key:
[1] = binders of probe aFSTL3 on microarray, primary screen, stem cell growth factor project, biochemical, small-molecule microarray, fluorescence 635/667 (AID 1064); conditions: higher = more signal;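 also: measures binding of the biotinylated anti-FSTL3 antibody to printed compounds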
[2] = binders from COS7 lysate, DM2A8 probe, primary screen, torsin A project, cell lysate, small-molecule microarray, fluorescence 635/667 (AID 1065); conditions: higher = more signal, COS7 lysate expressing mutant human TOR1A
[3] = binders of probe aFGF2 on microarray, primary screen, stem cell growth factor project, biochemical, small-molecule microarray, fluorescence 635/667 (AID 1067); conditions: higher = more signal;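 also: measures binding of biotinylated aFGF2 protein to printed compounds on slides; z-score merges feature fluorescence and signal-to-noise across triplicate slides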
[4] = binders of probe aFGF10 on microarray, primary screen, stem cell growth factor project, biochemical, small-molecule microarray, fluorescence 635/667 (AID 1071); conditions: higher = more signal;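 also: score merges 667 nm spot intensity and signal to noise from triplicate slides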
[5] = target: Neurogenic locus notch homolog protein 2 (Homo sapiens) (UniProt Q04721); assay: Notch2 binders on small-molecule microarrays, primary screen, biochemical, small-molecule microarray, 635 nm fluorescence, stem cell growth factors (AID 1073); conditions: Notch2 binding, higher = more signal
[6] = target: Pro-neuregulin-1, membrane-bound isoform (Homo sapiens) (UniProt Q02297); assay: NRG1 binders on small-molecule microarrays, primary screen, psychiatric disease protein project, biochemical, small-molecule microarray, fluorescence 635/667 (AID 1075); conditions: NRG1 binding, 635 nm fluorescence, higher = more signal;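 also: score combines 667 nm spot fluorescence with signal to noise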
[7] = test system: Neuregulin-1 EGF-like domain; assay: binders of neuregulin-1 EGF-like domain, primary screen, biochemical, small-molecule microarray, 635 nm fluorescence (AID 1081); conditions: small-molecule microarray binding, higher = more signal;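 also: binding of the protein to compounds printed on small-molecule microarray slides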
[8] = FRG1 promoter luciferase signal modulators, primary screen, FRG1 inhibition for FSHD, cell-based, C2C12 myotubes, firefly/Renilla luciferase, luminescence (AID 1084); conditions: higher = more signal, called active from +8 up or from −8 down
[9] = binders of probe aFST on microarray, primary screen, stem cell growth factor project, biochemical, small-molecule microarray, fluorescence 635/667 (AID 1086); conditions: higher = more signal;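 also: score merges 667 nm fluorescence with signal-to-noise of each printed compound spot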
[10] = binders of probe aHhip on microarray, primary screen, stem cell growth factor project, biochemical, small-molecule microarray, fluorescence 635/667 (AID 1087); conditions: higher = more signal;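 also: score merges spot fluorescence at 667nm with spot signal to noise ratio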
[11] = test system: PRMT1 (protein arginine N-methyltransferase 1); assay: PRMT1 binders on small-molecule microarrays, primary screen, biochemical, small-molecule microarray, 635 nm fluorescence (AID 1088); conditions: small-molecule microarray binding, higher = more signal;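 also: binding of Prmt1 protein to compounds spotted on small-molecule microarray slides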
[12] = yeast growth modulation, basal conditions, primary screen, YJM789 clinical isolate, OD600, 24 h (AID 1089);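 also: growth of clinical yeast isolate S. cerevisiae YJM 789 seeded 1000 cells per well; test concentration not given here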; conditions: S. cerevisiae YJM789 growth, higher = more signal, called active from +8 up or from −8 down
[13] = fission yeast growth modulation, primary screen, strain 972, OD600, 24 h, no modulator (AID 1090);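 also: basal condition with compound alone and no growth modifier present; test concentration not given here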; conditions: S. pombe 972 growth, higher = more signal, called active from +8 up or from −8 down
[14] = S. cerevisiae growth modulation with rapamycin, primary screen, strain BY4716, OD600, 96 h (AID 1091); conditions: higher = more signal, called active from +8 up or from −8 down; also: test concentration not given here
[15] = target: Torsin-1A-interacting protein 2 (Homo sapiens) (UniProt Q8NFQ8); assay: LULL1 binders on small-molecule microarray, primary screen, cell lysate, human LULL1 lysate, 635/667 nm fluorescence (AID 1092); conditions: hLULL1 lysate binding, 635 nm fluorescence, higher = more signal;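 also: probe is lysate of COS7 cells overexpressing human LULL1; score merges per-feature 667 nm fluorescence with signal-to-noise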
[16] = E. coli growth modulation, two-sided OD650, primary screen, E. coli filamentation project, strain DRC41, 24 h (AID 1093); conditions: OD650, 24 h, higher = more signal, called active from +8 up or from −8 down;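 also: MC1000 strain lacking acrAB efflux and sulA so SOS filamentation is blocked; test concentration not given here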
[17] = small-molecule microarray binders of probe aLefty2, primary screen, biochemical, biotinylated probe, 635/667 nm fluorescence (AID 1094); conditions: higher = more signal;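 also: score merges spot fluorescence near 667 nm with spot signal-to-noise ratio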
[18] = test system: Noggin (protein binding on small-molecule microarray); assay: Noggin binders on small-molecule microarray, primary screen, biochemical, 635/667 nm fluorescence (AID 1095); conditions: 635 nm fluorescence, higher = more signal;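 also: score merges 667 nm feature fluorescence with signal to noise over triplicate slides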
[19] = target: Neurogenic locus notch homolog protein 3 (Homo sapiens) (UniProt Q9UM47); assay: NOTCH3 binders on small-molecule microarray, primary screen, biochemical, 635/667 nm fluorescence (AID 1096); conditions: NOTCH3 binding, 635 nm fluorescence, higher = more signal
[20] = small-molecule microarray binders of probe aEGFR, primary screen, biochemical, biotinylated probe, 635/667 nm fluorescence (AID 1097); conditions: higher = more signal;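 also: probe is a biotinylated anti-EGFR antibody binding compounds printed on slides; score combines fluorescence near 667 nm and signal to noise of each spot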

Torsin-1A-interacting protein 2 (Homo sapiens), sequence (Q8NFQ8 whole entry, looked up): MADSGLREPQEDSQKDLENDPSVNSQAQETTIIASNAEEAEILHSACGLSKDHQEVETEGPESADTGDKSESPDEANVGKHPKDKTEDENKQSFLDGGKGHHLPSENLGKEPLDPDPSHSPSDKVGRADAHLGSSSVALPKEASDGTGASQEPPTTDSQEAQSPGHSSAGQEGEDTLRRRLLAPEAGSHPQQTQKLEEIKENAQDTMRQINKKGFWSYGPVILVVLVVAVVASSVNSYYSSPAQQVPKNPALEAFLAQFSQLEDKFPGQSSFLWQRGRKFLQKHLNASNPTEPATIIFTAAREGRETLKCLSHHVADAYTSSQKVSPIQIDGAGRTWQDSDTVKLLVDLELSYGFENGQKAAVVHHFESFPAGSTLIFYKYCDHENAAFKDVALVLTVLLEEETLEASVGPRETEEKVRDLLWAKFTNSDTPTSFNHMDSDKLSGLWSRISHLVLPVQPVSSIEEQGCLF
Neurogenic locus notch homolog protein 3 (Homo sapiens), sequence (Q9UM47 whole entry, looked up): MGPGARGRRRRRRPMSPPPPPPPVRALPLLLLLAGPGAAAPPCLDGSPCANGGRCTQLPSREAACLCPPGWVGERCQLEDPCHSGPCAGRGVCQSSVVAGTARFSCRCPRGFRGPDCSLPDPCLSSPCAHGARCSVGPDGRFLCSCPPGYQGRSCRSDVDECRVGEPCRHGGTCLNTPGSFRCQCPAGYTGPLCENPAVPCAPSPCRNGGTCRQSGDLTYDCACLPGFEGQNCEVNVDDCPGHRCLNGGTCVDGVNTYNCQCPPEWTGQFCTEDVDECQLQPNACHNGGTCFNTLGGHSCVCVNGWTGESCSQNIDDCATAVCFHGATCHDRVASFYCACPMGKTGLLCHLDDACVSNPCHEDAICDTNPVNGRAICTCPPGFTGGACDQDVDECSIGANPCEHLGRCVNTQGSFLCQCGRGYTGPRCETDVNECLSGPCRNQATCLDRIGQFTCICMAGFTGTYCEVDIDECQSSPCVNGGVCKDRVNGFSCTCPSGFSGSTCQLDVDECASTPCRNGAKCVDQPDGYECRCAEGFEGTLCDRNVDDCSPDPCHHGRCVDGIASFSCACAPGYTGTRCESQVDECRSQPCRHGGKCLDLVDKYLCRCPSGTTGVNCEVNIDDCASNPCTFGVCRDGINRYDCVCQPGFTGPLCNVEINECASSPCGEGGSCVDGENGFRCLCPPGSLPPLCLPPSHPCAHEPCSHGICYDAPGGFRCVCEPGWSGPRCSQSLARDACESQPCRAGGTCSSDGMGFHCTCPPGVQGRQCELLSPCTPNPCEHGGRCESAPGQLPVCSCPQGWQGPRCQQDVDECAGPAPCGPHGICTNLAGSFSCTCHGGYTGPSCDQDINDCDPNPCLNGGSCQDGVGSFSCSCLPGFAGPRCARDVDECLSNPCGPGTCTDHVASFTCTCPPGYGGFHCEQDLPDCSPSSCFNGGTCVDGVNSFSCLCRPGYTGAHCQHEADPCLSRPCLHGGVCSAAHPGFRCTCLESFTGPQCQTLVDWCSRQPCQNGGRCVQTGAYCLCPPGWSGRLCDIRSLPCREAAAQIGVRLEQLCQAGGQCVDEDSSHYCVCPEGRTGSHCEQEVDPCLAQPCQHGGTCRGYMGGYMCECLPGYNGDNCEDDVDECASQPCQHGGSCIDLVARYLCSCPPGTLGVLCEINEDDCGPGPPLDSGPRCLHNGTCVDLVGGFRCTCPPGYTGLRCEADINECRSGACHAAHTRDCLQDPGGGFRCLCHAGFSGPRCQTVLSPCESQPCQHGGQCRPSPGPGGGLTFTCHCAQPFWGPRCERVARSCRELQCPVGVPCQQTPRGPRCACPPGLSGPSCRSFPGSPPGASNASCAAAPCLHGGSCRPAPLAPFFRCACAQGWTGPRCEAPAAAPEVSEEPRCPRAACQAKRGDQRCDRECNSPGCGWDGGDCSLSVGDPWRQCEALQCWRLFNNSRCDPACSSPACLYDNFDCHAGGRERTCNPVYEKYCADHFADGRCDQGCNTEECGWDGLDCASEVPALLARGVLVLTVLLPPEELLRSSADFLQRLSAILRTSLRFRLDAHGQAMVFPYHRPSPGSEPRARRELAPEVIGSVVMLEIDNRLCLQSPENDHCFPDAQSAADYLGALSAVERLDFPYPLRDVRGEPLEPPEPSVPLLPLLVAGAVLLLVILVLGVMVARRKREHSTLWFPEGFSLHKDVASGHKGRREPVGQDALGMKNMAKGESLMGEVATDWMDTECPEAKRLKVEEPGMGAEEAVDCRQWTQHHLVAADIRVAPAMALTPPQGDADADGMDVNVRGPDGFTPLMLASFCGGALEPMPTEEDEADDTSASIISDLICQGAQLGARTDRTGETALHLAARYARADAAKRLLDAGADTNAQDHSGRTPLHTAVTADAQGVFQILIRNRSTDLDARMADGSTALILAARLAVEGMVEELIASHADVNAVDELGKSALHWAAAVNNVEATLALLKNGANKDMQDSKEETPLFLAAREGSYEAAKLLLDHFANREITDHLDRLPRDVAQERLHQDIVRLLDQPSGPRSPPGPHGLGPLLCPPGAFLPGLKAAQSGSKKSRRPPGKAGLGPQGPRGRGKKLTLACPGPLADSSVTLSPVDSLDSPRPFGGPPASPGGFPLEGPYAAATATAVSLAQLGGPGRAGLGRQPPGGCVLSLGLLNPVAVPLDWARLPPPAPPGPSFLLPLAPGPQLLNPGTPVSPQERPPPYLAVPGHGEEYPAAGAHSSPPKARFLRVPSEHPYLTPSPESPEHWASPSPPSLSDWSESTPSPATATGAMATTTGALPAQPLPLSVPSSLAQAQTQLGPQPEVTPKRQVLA
Pro-neuregulin-1, membrane-bound isoform (Homo sapiens), sequence (Q02297 whole entry, looked up, the tested form may be a part, canonical isoform): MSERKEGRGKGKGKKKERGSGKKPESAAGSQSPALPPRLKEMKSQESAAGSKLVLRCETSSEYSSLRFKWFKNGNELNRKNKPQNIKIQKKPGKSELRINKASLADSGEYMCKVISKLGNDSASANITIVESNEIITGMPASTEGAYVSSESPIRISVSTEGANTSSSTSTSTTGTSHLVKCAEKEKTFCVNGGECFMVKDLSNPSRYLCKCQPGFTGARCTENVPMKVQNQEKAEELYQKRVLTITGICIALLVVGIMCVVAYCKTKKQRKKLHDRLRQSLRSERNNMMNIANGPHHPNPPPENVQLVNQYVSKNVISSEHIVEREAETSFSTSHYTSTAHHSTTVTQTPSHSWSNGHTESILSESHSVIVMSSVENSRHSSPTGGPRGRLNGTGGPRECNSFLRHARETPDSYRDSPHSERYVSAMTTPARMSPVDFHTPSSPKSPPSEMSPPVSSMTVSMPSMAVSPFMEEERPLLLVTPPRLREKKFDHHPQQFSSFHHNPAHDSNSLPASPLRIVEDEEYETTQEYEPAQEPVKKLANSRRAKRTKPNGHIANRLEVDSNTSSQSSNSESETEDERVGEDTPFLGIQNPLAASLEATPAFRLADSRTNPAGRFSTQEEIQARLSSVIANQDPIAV

Structure (SMILES)	composite z-score [1]	composite z-score [2]	composite z-score [3]	composite z-score [4]	composite z-score [5]	composite z-score [6]	composite z-score [7]	z-score [8]	composite z-score [9]	composite z-score [10]	composite z-score [11]	z-score [12]	z-score [13]	z-score [14]	composite z-score [15]	z-score [16]	composite z-score [17]	composite z-score [18]	composite z-score [19]	composite z-score [20]
C[C@@]1([C@@H](NC(=O)c2cccs2)c2ccc(-c3ccccc3)cc2)C[C@H]1C1CCCCC1	-0.11	-1.29	-0.428	-0.376	-0.41	0.783	-0.253	2.66 (inactive)	-0.232	-0.523	-1.61	1.53 (inactive)	-0.584 (inactive)	-0.578 (inactive)	2.95	-0.474 (inactive)	-0.288	-0.786	-1.31	-0.239
O=C1c2ccccc2[C@](Cc2ccccc2I)(C(=O)NCC(F)(F)F)[C@H](c2ccc(CO)cc2)N1Cc1ccccc1	-0.213	-0.0086	0.0363	0.15	1.39	1.12	1.21	-0.508 (inactive)	0.585	0.0734	1.55	-0.943 (inactive)	-0.732 (inactive)	-0.666 (inactive)	2.45	0.29 (inactive)	-0.0907	0.444	1.16	-0.0679
C=CCN1C(=O)[C@@]2(O[C@@H](CCO)[C@H]([Si](C)(C)c3ccc(OC)cc3)[C@H]2C)c2cc(NC(=O)[C@H](C)O)ccc21	-0.0083	0.558	-0.0243	1.03	0.503	0.915	1.1	-0.737 (inactive)	0.005	-0.169	1.54	0.988 (inactive)	-1.64 (inactive)	-0.0361 (inactive)	3.15	0.571 (inactive)	-0.0622	0.959	0.759	-0.0485
O=C1OCC=C[C@H]2OC34C=CCN(CCN5CCOCC5)C(=O)[C@H]3N(CCCCCO)C(=O)[C@@H]4[C@@H]12 (stereo not given in full)	-0.099	0.298	-0.128	-0.191	0.0385	-0.0529	1.43	0.401 (inactive)	-0.452	-0.236	-0.0623	-1 (inactive)	-0.586 (inactive)	-0.406 (inactive)	2.22	-0.0128 (inactive)	-0.0282	0.0316	-0.255	-0.0831
COC(=O)[C@]1(Cc2ccccc2N=[N+]=[N-])N=C(c2ccc(OCCCO)cc2)O[C@@H]1c1ccccc1	1.3	0.517	0.0132	-0.152	-0.0515	0.358	0.929	-0.237 (inactive)	0.182	0.0291	0.867	0.537 (inactive)	-1.28 (inactive)	21.8 (active)	2.21	1.06 (inactive)	0.23	-0.4	-0.361	-0.136
CC(C)CNC(=O)[C@@]1(c2ccc([N+](=O)[O-])cc2)CC(=O)N(C(C)C)[C@@H]1c1ccc(CO)cc1	0.722	-0.187	-0.137	-0.138	-0.205	1.95	0.55	-0.696 (inactive)	-0.761	-0.0252	0.808	-0.655 (inactive)	-0.182 (inactive)	-0.812 (inactive)	2.03	0.738 (inactive)	-0.147	-0.641	-0.143	-0.13
C=CC[C@]1(C(=O)N2CCOCC2)N=C(c2ccc(OCCCO)cc2)O[C@H]1c1ccccc1CN=[N+]=[N-]	-0.0635	1.3	0.103	1.04	1.54	1.77	1.3	-1.34 (inactive)	1.99	0.28	1.53	-0.819 (inactive)	-1.63 (inactive)	-0.119 (inactive)	3.49	0.191 (inactive)	0.0503	1.57	1.05	-0.0111
COc1ccc([Si](C)(C)[C@@H]2[C@@H](CC(=O)N(CCO)Cc3ccccc3)O[C@]3(C(=O)N(C)c4c(Br)cc(C)cc43)[C@H]2C)cc1	-0.106	-0.0018	-0.13	0.33	-0.561	0.679	0.508	-3.19 (inactive)	-0.051	0.0052	1.37	-0.8 (inactive)	0.0424 (inactive)	0.991 (inactive)	0.214	-1.37 (inactive)	-0.149	1.56	0.92	-0.0978
CCCN1C(=O)[C@@H]2Cc3c([nH]c4ccccc34)[C@@H](c3cccc(O)c3)N2C1=O	-0.588	0.247	-0.113	0.428	0.59	0.263	0.12	0.85 (inactive)	-0.0001	-0.0994	0.213	-0.521 (inactive)	-0.132 (inactive)	0.385 (inactive)	0.379	0.317 (inactive)	-0.0823	0.287	0.423	-0.0424
O=C1C2C=CC(C(O)c3cccc4ccccc34)N(Nc3ccccc3)C2C(=O)N1c1ccccc1 (stereo not given)	-0.0673	0.113	0.127	0.822	1.61	1.89	1.19	-1.41 (inactive)	1.55	-0.261	1.56	0.487 (inactive)	-0.251 (inactive)	-0.0667 (inactive)	3.16	-1.07 (inactive)	0.343	0.428	1.04	-0.0271
CN(C)C(=O)[C@@]1(CCS(=O)(=O)c2ccccc2)N=C(c2ccc(OCCCO)cc2)O[C@H]1c1ccccc1CN=[N+]=[N-]	-0.323	0.124	0.226	0.972	1.33	1.63	1.27	-1.56 (inactive)	0.889	-0.236	1.54	-1.54 (inactive)	-0.346 (inactive)	0.0194 (inactive)	3.79	1.15 (inactive)	0.0225	1.66	1.12	0.0316
O=C1O[C@H](c2ccccc2)[C@H](c2ccccc2)N2[C@H]1[C@@H](C(=O)N1CCCCCCC1)[C@]1(C(=O)Nc3ccc(C#CCCO)cc31)[C@H]2c1ccc(OCCO)cc1	3.51	2.79	0.972	1.49	1.76	2.84	1.35	-0.409 (inactive)	3.33	2.53	1.56	1.55 (inactive)	-0.0863 (inactive)	3.73 (inactive)	5.06	0.669 (inactive)	1.6	2.36	1.01	1.28
COC(=O)[C@@]1(Cc2ccc(F)cc2)[C@@H]2[C@@H](CC(=O)[C@H]2CC(=O)C(=O)N2CCCC2)CN1C(=O)c1ccccc1	0.664	-0.196	0.0255	0.56	1.71	1.85	1.12	2.38 (inactive)	1.61	-0.24	1.27	0.347 (inactive)	1.57 (inactive)	3.52 (inactive)	3.67	-0.708 (inactive)	0.299	-0.413	1.03	0.147
CN(C)C(=O)[C@@]1(CCC(=O)OC(C)(C)C)N=C(c2ccc(OCCCO)cc2)O[C@H]1c1ccccc1N=[N+]=[N-]	0.294	1.45	0.0168	0.739	1.2	1.96	1.52	0.768 (inactive)	1.79	0.245	1.54	0.82 (inactive)	0.217 (inactive)	0.701 (inactive)	3.82	-0.0123 (inactive)	0.126	1.09	1.09	0.101
COCCOC(=O)N1C(=O)[C@@]2(c3cc(C#Cc4ccc(OC)cc4)ccc31)[C@H](C(N)=O)[C@H]1C(=O)O[C@H](c3ccccc3)[C@H](c3ccccc3)N1[C@@H]2c1ccc(OCCO)cc1	-0.358	0.562	0.0014	0.62	1.17	0.869	1.28	0.574 (inactive)	0.512	-0.251	1.53	2.17 (inactive)	0.719 (inactive)	4.88 (inactive)	2.75	1.31 (inactive)	-0.0757	1.43	1.07	0.0251
C=CCOC(=O)[C@@H]1[C@H]2C(=O)O[C@H](c3ccccc3)[C@H](c3ccccc3)N2[C@H](c2ccc(OCCOC(=O)[C@H]3C[C@H]4C(=O)N[C@@H](Cc5ccccc5)C(=O)N4[C@H]3c3cccc(OCCO)c3)cc2)[C@@]12C(=O)Nc1ccc(I)cc12	0.014	0.548	-0.0512	0.957	1.09	0.0935	1.31	2.41 (inactive)	0.56	-0.186	1.53	2.59 (inactive)	-2.26 (inactive)	0.874 (inactive)	1.93	-1.07 (inactive)	-0.193	1.59	1.03	0.276
O=C1N(CCS(=O)(=O)c2ccccc2)Cc2ccccc2C[C@@]12COC(c1ccc(OCCCO)cc1)=N2	0.965	0.667	0.212	0.613	1.45	1.02	1.35	0.0674 (inactive)	1.58	-0.0459	1.54	0.978 (inactive)	0.381 (inactive)	3.45 (inactive)	3.04	0.937 (inactive)	0.686	0.982	1.04	0.285
C[C@H]1ON(c2ccccc2)[C@@H](c2ccccc2)[C@@H]1C(=O)N1C(=O)OC[C@@H]1c1ccccc1	-0.331	-0.111	-0.019	0.602	0.527	0.211	0.656	0.84 (inactive)	0.0477	-0.374	0.648	0.386 (inactive)	-0.0839 (inactive)	-0.299 (inactive)	0.352	-0.0337 (inactive)	-0.159	0.743	0.848	-0.0409
Cc1ccc(S[C@]2(C(=O)NCCN3CCOCC3)CC(=O)N(C3Cc4ccccc4C3)[C@@H]2c2ccc(CO)cc2)cc1	-0.108	1.32	-0.0825	-0.168	-0.746	1.72	1.27	-0.611 (inactive)	0	-0.0994	1.42	-0.432 (inactive)	-0.291 (inactive)	-0.0611 (inactive)	2.77	0.7 (inactive)	-0.0928	-1.11	-0.521	-0.222
